# Measured values from paper PMC11062922 (Nature Chemical Biology, 2023).
# Where two headings read alike, the source gives them in different places.
# Assays:
# Parameters in all cases: species or system human, MV4-11 + K-562 + COLO205 + SK-N-BE2 + OVCAR-8
# DYRK1A = conditions: read-out: apparent Kd, compound concentrations: 100 nM and 1000 nM (sheet 'Samples'), n = 1
# GSK3A = conditions: read-out: apparent Kd, compound concentrations: 100 nM and 1000 nM (sheet 'Samples'), n = 1
# ACVR1B = conditions: read-out: apparent Kd, compound concentrations: 100 nM and 1000 nM (sheet 'Samples'), n = 1
# ACVR1 = conditions: read-out: apparent Kd, compound concentrations: 100 nM and 1000 nM (sheet 'Samples'), n = 1
# AURKB = conditions: read-out: apparent Kd, n = 1
# DDR1 = conditions: read-out: apparent Kd, n = 1
# SIK2 = conditions: read-out: apparent Kd; compound concentrations: 100 nM and 1000 nM (sheet 'Samples'), CATDS: 2.05809527554131E-2; n = 1
# SRC = conditions: read-out: apparent Kd; compound concentrations: 100 nM and 1000 nM (sheet 'Samples'), CATDS: 1.6357706357996601E-2; n = 1
# CDKL5 = conditions: read-out: apparent Kd, compound concentrations: 100 nM and 1000 nM (sheet 'Samples'), n = 1
# EGFR = conditions: read-out: apparent Kd; compound concentrations:100 nM and 1000 nM (sheet 'Samples'); n = 1
# FLT3 = conditions: read-out: apparent Kd, n = 1
# AKT2 = conditions: read-out: apparent Kd, n = 1
# MAPK14 = conditions: read-out: apparent Kd; compound concentrations:100 nM and 1000 nM (sheet 'Samples'); n = 1
# GSK3B = conditions: read-out: apparent Kd, compound concentrations: 100 nM and 1000 nM (sheet 'Samples'), n = 1
# EPHA1 = conditions: read-out: apparent Kd; compound concentrations: 100 nM and 1000 nM (sheet 'Samples'), CATDS: 6.90247660864724E-2; n = 1
# ACAD11 = conditions: read-out: apparent Kd; compound concentrations: 100 nM and 1000 nM (sheet 'Samples'), CATDS: 2.6823851715364801E-2; n = 1
# CDK16 = conditions: read-out: apparent Kd; compound concentrations: 100 nM and 1000 nM (sheet 'Samples'), CATDS: 2.5546052944154699E-2; n = 1
# FRK = conditions: read-out: apparent Kd; compound concentrations: 100 nM and 1000 nM (sheet 'Samples'), CATDS: 5.5821190853221701E-2; n = 1
# [1] = compound concentrations:100 nM and 1000 nM (sheet 'Samples')
smiles,measurement,setting,value
COc1ccccc1CNC1=NC(=O)/C(=C/c2ccc3ncccc3c2)S1 [RO4503315-000],potency estimated from few doses,DYRK1A; CATDS: 8.6327639243549595E-2,596 nM
Cl.O=C1N=C(NCc2ccccn2)S/C1=C\c1ccc2ncccc2c1 [RO4874953-001],potency estimated from few doses,DYRK1A; CATDS: 0.10050944146971801,893 nM
same,potency estimated from few doses,GSK3A; CATDS: 8.1690756727002906E-2,1370 nM
CN1C(=O)c2ccccc2N(C)c2nc(Nc3cnn(C4CCNCC4)c3)ncc21 [XMD-17-51],potency estimated from few doses,ACVR1B; CATDS: 2.1196121470028601E-2,383 nM
same,potency estimated from few doses,ACVR1; CATDS: 1.6735726463305099E-2,805 nM
same,potency estimated from few doses,"AURKB; compound concentrations: 100 nM and 1000 nM (sheet 'Samples'), CATDS: 0.169613052671825",6.84 nM
same,potency estimated from few doses,"DDR1; compound concentrations: 100 nM and 1000 nM (sheet 'Samples'), CATDS: 1.7451025116255701E-2",697 nM
same,potency estimated from few doses,SIK2,416 nM
same,potency estimated from few doses,SRC,875 nM
CNC1=NC(=O)/C(=C/c2ccc3ncccc3c2)S1 [RO4595949-000],potency estimated from few doses,CDKL5; CATDS: 4.9375621350065603E-2,2150 nM
same,potency estimated from few doses,DYRK1A; CATDS: 0.10780330705145599,209 nM
CCn1cc(-c2ccnc3[nH]c(-c4cccc(CN(C)C)c4)cc23)c(-c2ccc(NC(=O)N(C)C)cc2)n1 [GSK1070916],potency estimated from few doses,AURKB; [1],594 nM
same,potency estimated from few doses,DDR1; [1],869 nM
CS(=O)(=O)Cc1ccc(Nc2nccc(-c3c(-c4cccc(NC(=O)C5CCCCC5)c4)nn4ncccc34)n2)cc1 [GSK350559A],potency estimated from few doses,DDR1; [1],401 nM
same,potency estimated from few doses,EGFR,1890 nM
same,potency estimated from few doses,FLT3; [1],660 nM
O=C1N=C(NCC(CO)c2ccccc2)S/C1=C\c1ccc2ncccc2c1 (stereo not shown) [RO4582641-000],potency estimated from few doses,CDKL5; CATDS: 6.3730815830875698E-2,1510 nM
same,potency estimated from few doses,DYRK1A; CATDS: 9.2693691803080097E-2,353 nM
NC1=NC(=O)/C(=C/c2ccc3ncccc3c2)S1 [RO4569139-000],potency estimated from few doses,DYRK1A; CATDS: 0.43183776325706602,39.3 nM
Cc1cccc(-c2cc(-c3c[nH]nc3-c3ccccn3)ccn2)c1 [GW679395X],potency estimated from few doses,AKT2; [1],2340 nM
same,potency estimated from few doses,MAPK14,1290 nM
Cn1cc(C2=C(c3cn(CCCO)c4ccccc34)C(=O)NC2=O)c2ccccc21 [RO0317377-000],potency estimated from few doses,GSK3A; CATDS: 0.248455440441466,311 nM
same,potency estimated from few doses,GSK3B; CATDS: 0.25409844627903599,301 nM
COc1ccc(Nc2nccc(N3CCC(NC(=O)Nc4ccc5c(c4)OCO5)C3)n2)cc1 (stereo not shown) [GSK1379745A],potency estimated from few doses,"AKT2; compound concentrations: 100 nM and 1000 nM (sheet 'Samples'), CATDS: 4.5642212363568399E-2",1150 nM
O=C1N=C(NCCc2ccccc2F)S/C1=C\c1ccc2ncccc2c1 [RO4498483-000],potency estimated from few doses,DYRK1A; CATDS: 8.8096211342070505E-2,883 nM
same,potency estimated from few doses,"FLT3; compound concentrations: 100 nM and 1000 nM (sheet 'Samples'), CATDS: 7.3322298638159894E-2",1520 nM
Cc1ccc(O)cc1Nc1ccnc2cc(-c3ccccn3)ccc12.Cl [GW440139A],potency estimated from few doses,ACVR1B; CATDS: 0.14783179697021401,9.88 nM
same,potency estimated from few doses,ACVR1; CATDS: 2.9577067141002798E-2,556 nM
same,potency estimated from few doses,EPHA1,38.9 nM
O=C1N=C(NCCc2cccc(F)c2)S/C1=C\c1ccc2ncccc2c1 [RO4508344-000],potency estimated from few doses,DYRK1A; CATDS: 0.105735187935075,750 nM
same,potency estimated from few doses,"FLT3; compound concentrations: 100 nM and 1000 nM (sheet 'Samples'), CATDS: 0.14042863340460501",431 nM
COc1cccc(-n2ncc3c(N/N=C/c4ccc(C(=O)NCCN(C)C)cc4)ncnc32)c1.Cl [GW784307A],potency estimated from few doses,ACAD11,1620 nM
same,potency estimated from few doses,ACVR1B; CATDS: 4.53928679778344E-2,315 nM
same,potency estimated from few doses,ACVR1; CATDS: 0.29663347499665699,12.6 nM
same,potency estimated from few doses,CDK16,2020 nM
same,potency estimated from few doses,CDKL5; CATDS: 0.115641908649272,49.3 nM
same,potency estimated from few doses,GSK3A; CATDS: 8.2277419546057398E-2,89 nM
same,potency estimated from few doses,GSK3B; CATDS: 7.3478066296280203E-2,110 nM
COc1ccccc1CCNC1=NC(=O)/C(=C/c2ccc3ncccc3c2)S1 [RO4503316-000],potency estimated from few doses,DYRK1A; CATDS: 0.20132255504791199,128 nM
NC(=O)c1cccc(Nc2nccc(Nc3cccc4[nH]ncc34)n2)c1 [GW782612X],potency estimated from few doses,ACVR1B; CATDS: 5.6390113546044701E-2,401 nM
same,potency estimated from few doses,ACVR1; CATDS: 0.10376431199902,122 nM
same,potency estimated from few doses,FRK,411 nM
O=C1N=C(N[C@@H](CO)c2ccccc2)S/C1=C\c1ccc2ncccc2c1 [RO4554340-000],potency estimated from few doses,DYRK1A; CATDS: 0.16734351378465701,1030 nM
